# According to ChEMBL document CHEMBL1157539, “Thousands of chemical starting points for antimalarial lead identification” (Nature, 2010):
# How the values were obtained:
# Assay type in all cases: functional
# Plasmodium falciparum [1] = test: GSK_TCMDC: Inhibition of Plasmodium falciparum 3D7 in whole red blood cells, using parasite LDH activity as an index of growth. Test compounds present at 2uM
# Plasmodium falciparum [2] = test: GSK_TCMDC: Inhibition of Plasmodium falciparum Dd2 in whole red blood cells, using parasite LDH activity as an index of growth. Test compounds present at 2uM
# HepG2 = test: GSK_TCMDC: Percent inhibition of human HepG2 cell line. Test compounds present at 10uM.
Compound,Inhibition (Plasmodium falciparum [1]),Inhibition (Plasmodium falciparum [2]),Inhibition (HepG2)
CC(C)(C)NS(=O)(=O)c1cc(C(=O)N2CCC(CCN3CCC(O)(c4cccc(C(F)(F)F)c4)CC3)(c3cccc(F)c3)CC2)c(Cl)cc1F,88%,55%,15%
CC(=O)Nc1nc(C(=O)Nc2ccc(-c3cccc(-c4nc5cc(F)ccc5[nH]4)c3)cc2)cs1,94%,29%,86%
O=C(NC1CCN(c2ncc(C(F)(F)F)cc2Cl)CC1)c1cccs1,84%,65%,15%
Cc1cc2nc(-c3ccc(C(=O)NCc4cccc(F)c4)cc3)[nH]c2cc1C,91%,6%,0%
O=C(Nc1ccc(-c2cccc(CN3CCC(O)CC3)c2)cc1)c1cccc(Cl)c1.O=C(O)C(F)(F)F,94%,14%,50%
Cc1ccccc1Nc1cc(Nc2ccccc2C)c2ccccc2n1,96%,93%,28%
CN(CCN(C)C(=O)NCc1ccccc1)C(=O)NCc1ccccc1,100%,0%,2%
CC(=O)Nc1ccc(OCCN(Cc2ccccc2C(F)(F)F)c2ccc(C#N)c(C(F)(F)F)c2)cc1,100%,81%,8%
COc1ccc(NC2=C(c3ccccc3)C(=O)c3ccccc32)cn1,96%,84%,0%
CCOc1ccc2nc(C)cc(N/N=C/c3cccc([N+](=O)[O-])c3)c2c1,100%,93%,7%
CC1CCCC(NCc2c(O)ccc3ccccc23)C1.Cl (stereo unspecified),93%,25%,10%
CCOC(=O)CCCCCNC[C@H](O)c1ccccc1.Cl,98%,0%,2%
NCC1CCCN1Cc1ccc(-c2ccc(-c3nc4cc(C(F)(F)F)ccc4[nH]3)s2)cc1.O=C(O)C(F)(F)F (stereo unspecified),100%,97%,31%
O=C(O)C(F)(F)F.OCC1CCN(Cc2ccc(-c3ccc(-c4nc5ccccc5[nH]4)cc3)cc2)CC1,100%,84%,37%
CCCNC(=O)CN1CN(c2ccccc2)C2(CCN(C(=O)c3ccc(C(C)(C)C)cc3)CC2)C1=O,99%,98%,0%
CN1CCN(CC2(Nc3nccc(NCCc4cn(C)c5ccccc45)n3)CCCCC2)CC1,91%,41%,67%
CCN(CC)CCN(Cc1ccc(-c2ccc(C#N)cc2)cc1)C(=O)Cn1c(CCc2cccc(F)c2F)nc(=O)c2ccccc21.O=C(O)C(O)C(O)C(=O)O,100%,46%,31%
COc1ccc(C)c(Nc2ccnc(Nc3cccc(-c4nc5ccccc5[nH]4)c3)n2)c1.Cl,98%,35%,27%
Cc1ccc(NC(C)C(=O)Nc2ccc(C#N)cc2)cc1S(=O)(=O)N1CCCCC1 (stereo unspecified),92%,92%,11%
Cc1ccccc1CNc1nccc(NCCC(=O)Nc2ccccc2)n1.O=C(O)C(F)(F)F,90%,15%,16%
Cc1ccc(C(=O)Nc2ccc(Nc3ccnc4cc(-c5nccs5)ccc34)cc2O)cc1.Cl,100%,100%,100%

Compound,Inhibition (Plasmodium falciparum [1]),Inhibition (Plasmodium falciparum [2]),Inhibition (HepG2)
CC(C)N1CCN(c2ccc(OCCCCN3CCN(c4cccc(Cl)c4Cl)CC3)cc2Cl)CC1.Cl,89%,34%,63%
N#Cc1ccc(C(=O)Nc2cc(-c3cccc(O)c3)cc3[nH]ncc23)cc1,90%,79%,15%
CCOC(=O)c1nc(-c2ccc(Cl)cc2)[nH]c1NC(=S)NCCCN1CCOCC1,92%,33%,22%
COc1cc(/C=N/Nc2nc(Nc3ccccc3)nc(Nc3ccccc3)n2)ccc1OCc1ccccc1[N+](=O)[O-],98%,18%,8%
Cc1cc(NC(=O)c2cccs2)ccc1OC1CCN(Cc2ccc(F)cc2)C1.O=C(O)C(F)(F)F (stereo unspecified),95%,92%,0%
COc1ccc(Nc2nccc(N3CCC(NC(=O)Nc4cccc(C(C)=O)c4)C3)n2)cc1 (stereo unspecified),98%,79%,29%
COc1ccc(-c2cc(-c3nc4cc(C(=O)N5CCOCC5)ccc4[nH]3)c(=O)n(C)c2)cc1OC.O=C(O)C(F)(F)F,93%,95%,6%
Cc1cc(C(=O)OCC(N)=O)c(C)n1-c1ccc(F)cc1,97%,96%,0%
CC(C)(C)c1ccc(CN2CCC(NC(=O)c3ccc(-c4ccccc4Cl)s3)CC2)cc1.O=C(O)C(F)(F)F,84%,29%,36%
CN1CCC(NCc2ccc(S(=O)(=O)Nc3ccc(Oc4cccc(Cl)c4)cc3)cc2)CC1.O=C(O)C(F)(F)F,99%,5%,47%
Clc1ccc2c(NCc3ccccn3)ccnc2c1,99%,99%,0%
Br.CC1(C)N=C(N)N=C(N)N1OCCc1ccc2ccccc2c1,96%,95%,65%
CC(C)N1CCC(N(Cc2ccc(-c3ccc(C(F)(F)F)cc3)cc2)C(=O)Cn2c(CCc3cccc(F)c3F)cc(=O)c3cn(C)nc32)CC1.O=C(O)C(O)C(O)C(=O)O,89%,78%,100%
Cc1ccc2c(-c3ccc([N+](=O)[O-])o3)cc(C)nc2c1,95%,47%,20%
CCCCCOc1ccc(C(=NC)N(CCCCC)CCCCC)c2ccccc12.I,96%,80%,70%
O=C(NC1CC1)c1ccc(N2CCC(COc3cccc(F)c3)CC2)nc1,89%,88%,0%
CCNc1cc(C)nc(Nc2ccc(NC(=O)c3c(F)cccc3Cl)cc2)n1,100%,89%,49%
COc1cc2c(cc1OC)C(C(=O)Nc1ccc(C(F)(F)F)cc1)C(c1cccs1)N(C)C2=O (stereo unspecified),99%,86%,31%
Clc1ccc(Nc2nc(Nc3ccc(Cl)c(Cl)c3)nc(Sc3nc4ccccc4[nH]3)n2)cc1Cl,99%,100%,10%
COc1cc2nc(N3CCN(C(=O)c4cccc(I)c4)CC3)nc(N)c2cc1OC,88%,26%,11%
Cc1cc(C)c2cc(CNCCCNc3nc4ccccc4[nH]3)[nH]c2c1,100%,0%,32%

Compound,Inhibition (Plasmodium falciparum [1]),Inhibition (Plasmodium falciparum [2]),Inhibition (HepG2)
COc1ccc(CN2CCCC(C(=O)c3ccc(C(F)(F)F)cc3)C2)c(O)c1 (stereo unspecified),98%,88%,0%
CCN(CC)/C(=N/C(=N)NCc1ccc(Cl)cc1)NCCCCCCN/C(=N\C(=N)NCc1ccc(Cl)cc1)N(CC)CC,100%,100%,18%
Fc1ccc2[nH]c(-c3ccc(-c4ccc(CN5CCC(CCN6CCCCC6)CC5)cc4)cc3)nc2c1.O=C(O)C(F)(F)F,100%,100%,98%
COc1cccc(C(=O)OC2=C3CCC(=O)C3(C)CCC2=O)c1 (stereo unspecified),93%,9%,37%
CCC(C)CNC(=O)CN1CN(c2ccccc2)C2(CCN(C(=O)c3ccc(Br)cc3)CC2)C1=O (stereo unspecified),88%,88%,10%
CN1CCN(CCCN(Cc2ccc(-c3ccc(CNCCc4ccccc4)cc3)cc2)C(=O)c2cccs2)CC1.O=C(O)C(F)(F)F,98%,78%,32%
O=C(c1cc(C(=O)Nc2ccccc2F)c(=O)n(-c2ccccc2F)c1)c1cc(Cl)ccc1O,98%,80%,2%
CCCCc1cc(NCc2ccncc2)nc(Nc2ccc(C)cc2)n1,100%,59%,7%
O=C(O)C(F)(F)F.c1cc(-c2ccc(CNCc3ccc(-c4csnn4)cc3)cc2)cc(-c2nc3ccccc3[nH]2)c1,100%,96%,60%
Cc1cccc(CNc2nc(C)cc(NCCC(=O)Nc3ccccc3)n2)c1.O=C(O)C(F)(F)F,100%,54%,15%
COc1ccc(NC(=O)c2ccc(Br)c(C)c2)cc1N1CCN(Cc2ccccc2)CC1.O=C(O)C(=O)O,95%,3%,0%
N#Cc1cccc(CN(Cc2ccc(Cl)c(Cl)c2)S(=O)(=O)c2cccc([N+](=O)[O-])c2)c1,100%,73%,3%
COC(=O)c1ccc(NC(=O)c2ccc(CCN3CCC(c4nc(COCC(F)(F)F)c(-c5ccc(F)cc5)o4)CC3)cc2)cc1,89%,37%,22%
CNC(=O)NC1=NC(C)(C)N(OCCCOc2cc(Cl)c(Cl)cc2Cl)C(N)=N1,97%,2%,7%
Br.CC1(C)NC(N)=NC(=N)N1OCc1cccs1,93%,0%,60%
COc1ccc(CCNCCCCCCNCCc2ccccc2Cl)cc1OC.Cl,96%,3%,13%
Cc1ccccc1NC(=O)C1CSCN1C(=O)OCc1ccccc1 (stereo unspecified),91%,0%,8%
O=C(CNC(=O)c1ccc(O)cc1)Nc1ccc(-c2cccc(-c3nc4cc(C(F)(F)F)ccc4[nH]3)c2)cc1,92%,47%,26%
Cl.O=C(NCCCCN1CCC(O)(c2ccc3c(c2)OCO3)CC1)c1ccc(NC(=O)c2ccc(Cl)cc2)cc1,86%,6%,15%
CN1CCC(NCc2ccc(-c3ccc(S(=O)(=O)NC4CCC4)s3)cc2)CC1.O=C(O)C(F)(F)F,92%,31%,31%
